Sampled rows, rich in hits. Any-hit rate of the full collection: about 7.9%.
FMDV antiviral: foot and mouth disease virus antiviral activity; hit rate 1.2% among 410,000; FMDV antiviral cell-based qHTS; Potency, µM (doses to about 57.9 µM), for the others: at the highest dose activity change, negative = inhibition, actives largely listed as inhibitors; calls by dose curve; tested in HEK293T cells; further: read-out not given here; potency means the concentration at half of the fitted maximal effect; nearly all actives have a fitted effect of over 45% in size
HCV inhibitor: blocks hepatitis C virus; Huh7.5.1 HCVcc-Cre infection, luciferase reporter, 44 h; Potency, µM (series often up to 41.8 µM), for the others: at the top dose activity change, negative = inhibition, hits mostly inhibitors; hit rate 3.4% among 340,000; active means well fitted inhibition curve with a large enough effect; inconclusive means small, poorly fitted or top-dose-only effect, or another doubt; inactive means no such curve, though single readings can be large or run the other way; further: potency means the concentration at half of the fitted maximal effect
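Cells seeded at 1,000/well and cultured 4 h, then compounds added followed by HCVcc-Cre virus (~0.5 moi). After 44 h further culture, luciferase substrate was added, plates held 15 min at room temperature, and luminescence read for 15 sec.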
LASV entry inh: inhibitors of Lassa virus binding or cell entry. Lassa virus pseudotype entry inhibition, cell reporter. Potency, µM (highest dose often 37.9 µM), inactives show at the top dose activity change, negative = inhibition, hits mostly inhibitors. hit rate 1.2% among 300,000; calls by dose curve; tested in HEK293 cells; further: potency means the concentration at half of the fitted maximal effect; nearly all actives have a fitted effect of over 50% in size
HCMV inh: inhibitors of human cytomegalovirus; hit rate 4.5% among 410,000; HFF cells, HCMV-luciferase reporter, 72 h; hits give low values; activity change, negative = inhibition, % at 57.5 µM; in the data active means activity change below about -60%; inconclusive means no clear call, values can overlap the other calls; inactive means above about -39%
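Human foreskin fibroblasts infected with luciferase-reporter HCMV at MOI 1 PFU/cell, compounds at two doses. Luciferase measured 72 h post infection; normalized to buffer-only basal and Salinomycin (10uM) controls.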
MARV entry inh: blocks Marburg virus binding to or entry into cells. Marburg virus pseudotyped entry inhibition, cell reporter. Potency, µM (highest dose often 37.8 µM), for inactives: at the highest dose activity change, negative = inhibition, hits mostly inhibitors. hit rate 1.8% among 300,000. AID 540276; calls by dose curve; tested in HEK293 cells; further: potency means the concentration at half of the fitted maximal effect
Starred values were filed as active, the others as inactive; [ ] = dose if it differs, or a comment. On the % scale 0 is the no-effect control and ±100 the full control effect.

For O=C(Cn1ncc2c3ccccc3n(Cc3ccc(F)cc3)c2c1=O)N1CCC2(CC1)OCCO2 the results were FMDV antiviral inconclusive, HCV inhibitor inconclusive, LASV entry inh inconclusive and MARV entry inh 14µM*.
Screening COCCNC(=O)c1nn2c(C(F)(F)F)cc(-c3ccccc3)nc2c1Cl returned FMDV antiviral -2%, HCV inhibitor -5% and HCMV inh 19.
`Cc1ccc2c(c1)C1CN(C)CCC1N2C(=S)NC(=O)c1ccc(Br)cc1` (configuration not stated) gave FMDV antiviral inconclusive, HCV inhibitor -21% and HCMV inh -62*.
Screening C[N+]12CCC(CC1)C(=C(c1ccccc1)c1ccccc1)C2 returned FMDV antiviral -17%, HCV inhibitor inconclusive, LASV entry inh inconclusive, HCMV inh inconclusive and MARV entry inh 1%.
`CN1C(=O)/C(=C\C(=O)c2cccs2)c2ccccc21` gave FMDV antiviral 22µM*, HCV inhibitor 13%, LASV entry inh -10%, HCMV inh -99* and MARV entry inh inconclusive.
N#CC1=C(N)OC2=C(C(=O)CC(c3ccccc3)C2)C1c1ccc2c(c1)OCO2 (configuration not stated) was read as FMDV antiviral inconclusive, HCV inhibitor 2%, LASV entry inh 13µM*, HCMV inh inconclusive and MARV entry inh -4%.
`Cc1c(CCOC(=O)c2ccc(Cl)cc2Cl)sc[n+]1CC(=O)c1ccccc1` gave FMDV antiviral -21%, HCV inhibitor 13µM*, LASV entry inh -5%, HCMV inh 12 and MARV entry inh -4%.
For COC1(OC)N=C(N)C2(C#N)C(c3ccc(F)cc3)C12C#N (configuration not stated) the results were FMDV antiviral -7%, HCV inhibitor 22%, LASV entry inh 4%, HCMV inh -31 and MARV entry inh -3%.
For CCOC(=O)C1C=CN=C1C (configuration not stated) the results were MARV entry inh 14%.
CC(=O)c1ccc2c(c1)C1C(Cl)C(Sc3ccccc3[N+](=O)[O-])CC1C(c1ccccc1)N2 (configuration not stated) was read as FMDV antiviral -21%, HCV inhibitor inconclusive, LASV entry inh -18%, HCMV inh -39 and MARV entry inh -17%.
COc1ccc(N2CC(C(=O)N[C@@H](CC(C)C)C(=O)NC3CCCC3)CC2=O)cc1 (some centres not stated) was read as FMDV antiviral -11%, HCV inhibitor 1%, LASV entry inh 0%[46.1 µM], HCMV inh -14 and MARV entry inh inconclusive.
Screening COC(=O)C1=CN(CCCN2CCCC2=O)C=C(C(=O)OC)C1c1ccccc1C(F)(F)F returned FMDV antiviral -20%, HCV inhibitor -9%, LASV entry inh inconclusive, HCMV inh -65* and MARV entry inh -7%.
`COc1ccc(-c2cc3nc(C)n(N)c(=O)c3s2)cc1` gave FMDV antiviral 7.9µM*, HCV inhibitor 8% and HCMV inh -38.
COc1c(C)cc(C(=O)C2CCCN(C(=O)CCc3scnc3C)C2)cc1C (configuration not stated) was read as FMDV antiviral -13%, HCV inhibitor 10µM* and HCMV inh -62*.
`CSc1nn(Cc2ccc(F)cc2)c(N)c1S(=O)(=O)c1ccc(Cl)cc1` gave FMDV antiviral -14%, LASV entry inh inconclusive and HCMV inh inconclusive.
Screening CCN(C(=O)CSc1nc2ccccc2n1CC(=O)Nc1ccccc1C)c1ccccc1 returned FMDV antiviral 7%, LASV entry inh -3%[46.1 µM] and HCMV inh 7.
`COc1cc(C(=O)OCC(=O)Nc2ccc(S(=O)(=O)NC3=NCCCCC3)cc2)cc(OC)c1OC` gave FMDV antiviral -6%, HCV inhibitor inconclusive and HCMV inh -5.
CCN1CCc2c(sc(-n3cccc3)c2C(C)NC(=O)Nc2cc(Cl)c(OC)cc2OC)C1 (configuration not stated) was read as FMDV antiviral 2%, LASV entry inh 3%[46.1 µM] and HCMV inh 21.
Screening CCc1ccccc1NC(=O)CN(C)C(=O)Cn1ncc(Cl)c(Cl)c1=O returned FMDV antiviral 35µM*, HCV inhibitor 2.8µM*, LASV entry inh inconclusive, HCMV inh -99* and MARV entry inh inconclusive.
`COc1ccccc1NC(=S)N(Cc1ccco1)Cc1cc2cc(C)ccc2[nH]c1=O` gave FMDV antiviral -3%, HCV inhibitor inconclusive, LASV entry inh -12%, HCMV inh -61* and MARV entry inh 4µM*.
For O=C(CSc1nnc(-c2ccc(O)cc2)n1Cc1ccccc1)NNC(=O)c1ccc(Br)cc1 the results were FMDV antiviral -8%, HCV inhibitor -20%, LASV entry inh 0%, HCMV inh -68* and MARV entry inh 16%.
`CCOC(=O)[C@H](c1ccccc1)N1CCN(c2ccc(OC)cc2)CC1` gave MARV entry inh 1%.
`N#CCC(=O)Nc1ccc(C(=O)NNC(=S)NC2CC2)cc1` gave FMDV antiviral 6%, HCV inhibitor -12%, LASV entry inh inconclusive, HCMV inh -97* and MARV entry inh 8%.
`CCCCN(C(=O)c1cccc2c(=O)c(C)c(-c3ccccc3)oc12)c1ccccc1` gave FMDV antiviral inconclusive, HCV inhibitor inconclusive, LASV entry inh 12µM*, HCMV inh -63* and MARV entry inh inconclusive.
Screening C=CCn1c(N/N=C/c2ccc(O)cc2)nc2ccccc2c1=O returned FMDV antiviral 37%, HCV inhibitor -14% and HCMV inh -65*.
`CCOC(=O)c1cccn1C1C(=O)N(Cc2ccc(C(F)(F)F)cc2)c2ccc(OC)cc21` (configuration not stated) gave HCMV inh -9.
`CCN(CC)CC(=O)Nc1c(C)cccc1C` gave FMDV antiviral -14%, HCV inhibitor inconclusive, LASV entry inh -4%, HCMV inh -31 and MARV entry inh inconclusive.
Screening CC1=C(C(=O)OC2CCCCCC2)C(c2cccc(F)c2F)CC(=O)N1 (configuration not stated) returned FMDV antiviral 0%, LASV entry inh 13%[46.1 µM], HCMV inh -36 and MARV entry inh 12%[46.1 µM].
`CCOC(=O)c1c(NC(=O)COc2cccc3c2CCN(C)C3=O)sc2c1CCC2` gave FMDV antiviral inconclusive, HCV inhibitor -4%, LASV entry inh inconclusive, HCMV inh -63* and MARV entry inh inconclusive.
`CCC(=O)Nc1ccc(C(=O)Cn2ncc(Cl)c(Cl)c2=O)cc1` gave FMDV antiviral -16%, HCV inhibitor inconclusive and HCMV inh -103*.
`CC1CN(Cc2c(O)ccc3c(=O)c(-c4ccccc4Cl)coc23)CC(C)O1` (configuration not stated) gave FMDV antiviral -3%, HCV inhibitor 0% and HCMV inh 8.
Screening O=C(Cc1ccc(N2CCNC2=O)cc1)N1CCCC(Nc2ccc(F)c(F)c2)C1 (configuration not stated) returned FMDV antiviral -12%, HCV inhibitor inconclusive, LASV entry inh -1%[46.1 µM], HCMV inh -61* and MARV entry inh inconclusive.

Compound activity: PubChem, National Center for Advancing Translational Sciences (NCATS)
